ATXN2 expr inh: inhibitors of ATXN2 expression; HEK-293 ATXN2-luciferase reporter, luminescence, 24 h; Potency, µM (titrated, usually from 57 µM), inactives show at the top dose activity change, negative = inhibition, usual class: inhibitors; actives 0.72% (n = 360,000); note: % is set by controls: 0 for no effect and ±100 for the full control effect; nearly all actives have a fitted effect of over 55% in size
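ATXN2-luciferase reporter cells (luciferase flanked by upstream and downstream ATXN2 gene portions) were treated 24 h at 37 °C with compounds at up to 57 uM. SteadyGlo luminescence gave expression; GF-AFC fluorescence gave viability.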
TGFb inhibitor: inhibitors of TGF-b signaling. Potency, µM (highest dose often 46.1 µM), without a hit: top-dose activity, negative = inhibition, actives largely listed as inhibitors. HepG2 CAGA-GFP TGF-b/SMAD3 reporter, GFP fluorescence, 18 h; TGF-beta stimulated, 500 pg/mL final. actives 1.2% (n = 410,000). AID 588855; note: % is set by controls: 0 for no effect and ±100 for the full control effect; nearly all actives have a fitted effect of over 65% in size
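Cell-based qHTS in HEPG2 carrying a CAGA-GFP Smad reporter; compounds added before 500 pg/mL final TGF-beta, 18 h incubation at 37 degrees C, GFP fluorescence quantified per cell by imaging cytometry.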
TDP1 cell CPT: growth inhibition of DT40 Tdp1-/-;hTDP1 cells with camptothecin (screen for TDP1 inhibitors); chicken DT40 Tdp1-/-;hTDP1 cells + 20 nM CPT, ATP luminescence, 48 h; Potency, µM (top dose mostly 46.2 µM), without a hit: at the top dose activity change, negative = growth inhibition, most hits filed as inhibitors; actives 12% (n = 420,000); AID 686979; note: % is set by controls: 0 for no effect and ±100 for the full control effect; nearly all actives have a fitted effect of over 55% in size
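Chicken DT40 Tdp1-/- cells stably complemented with human TDP1 were seeded at 400 cells/well in medium containing 20 nM camptothecin, exposed to pin-transferred compounds, and grown at 37 °C for at least 48 hr. Viability was read as ATP luminescence.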
DT40 TDP1 no CPT: qHTS for Inhibitors of human tyrosyl-DNA phosphodiesterase 1 (TDP1): qHTS in cells in absence of CPT | actives 15% (n = 420,000) | Potency, µM (doses to about 46.2 µM), inactives show top-dose activity change, negative = growth inhibition, usual class: inhibitors | DT40 Tdp1-/- hTDP1 cells, no CPT, ATP luminescence, 48 h; note: % is set by controls: 0 for no effect and ±100 for the full control effect; nearly all actives have a fitted effect of over 55% in size
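Luminescent ATP content (CellTiter-Glo) served as the growth readout. Knockout chicken DT40 cells expressing human TDP1 were exposed to compounds without camptothecin for a minimum 48 hr at 37 °C.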
ATXN viability: viability counter-screen for ATXN expression inhibitors | S2 cells (HEK-293 line with an ATXN2-luciferase reporter) viability, CellTiter-Fluor protease fluorescence, 24 h | Potency, µM (top dose mostly 56.7 µM), actives largely listed as cytotoxic | actives 0.49% (n = 400,000) | AID 651635; note: nearly all actives have a fitted effect of over 40% in size
HepG2 viability: kills HepG2 cells in TGF-b inhibitor counter-screen. HepG2 CAGA-GFP viability, ATP luminescence, 18 h. Potency, µM (series often up to 46.1 µM), inactives show at the highest dose activity change, negative = cytotoxicity, usual class: cytotoxic. actives 0.76% (n = 410,000). AID 588856
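HepG2 CAGA-GFP cells (1000/well, DMEM with 1% FBS) received compound, then TGF-beta at 500 pg/mL final, and were incubated 18 hours at 37 degrees C. Viability was read by CellTiter-Glo luminescence. Media-only wells were set as complete cell-killing and DMSO as no toxicity.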
An asterisk follows results filed as active; i = inactive; ? = inconclusive; / = no result shown; ! = a repeat was not active; [ ] = another dose, or the depositor's remark. Rows were chosen to be rich in hits. Some 17% of all compounds tested hit in one or more screens of this group. Calls come from the whole dose curve; as a rule, active = well fitted curve in the direction sought with a large enough effect; inconclusive = small, poorly fitted or top-dose-only effect, or another doubt; inactive = no such curve, though single readings can be large; an effect the other way counts as inactive or inconclusive. Potency is the fitted concentration of half-maximal effect.

SMILES | ATXN2 expr inh | TGFb inhibitor | TDP1 cell CPT | DT40 TDP1 no CPT | ATXN viability | HepG2 viability
COc1cccc(/C=N/N(C)C2=NS(=O)(=O)c3ccccc32)c1O | 10.1% | 4.5% | ? | -23.7% | i | 2.0%
CC(=O)Oc1ccc(C2(c3ccc(OC(C)=O)cc3)Oc3ccccc3NC2=O)cc1 | ? | / | ? | 18.8µM* | ? | /
Cc1ccc(S(=O)(=O)N(C)/N=C/c2ccc(C(=O)O)cc2)cc1 | / | 6.8% | -0.5% | 9.0% | ? | 6.3%
O=C(Cc1ccc(NC(=O)N2CCSc3ncccc32)cc1)NCc1cccc(Cl)c1 | / | -6.7% | ? | 20.6µM* | / | -27.9%
O=C1/C(=C/c2cccc([N+](=O)[O-])c2)CCc2ccccc21 | -12.3% | ? | ? | 14.6µM* | i | -38.5%
Cc1ccc(Cn2c(SCc3ccc(C(=O)NCCc4ccccc4)cc3)nc3ccncc32)cc1 | / | ? | 14.6µM* | 11.6µM* | / | -24.9%
CC1Cc2ccccc2N1C(=O)CSC1=NCCS1 (stereo unspecified) | 106.5% | -17.4% | 10.3µM* | ? | i | -10.0%
Cc1ccc(CNC(=O)Cn2c3ncccc3c(=O)n2-c2ccc(C)cc2)cc1 | 4.5% | -17.2% | 20.6µM* | ? | i | 1.4%
COc1cc(Cl)ccc1OCc1cc(C(=O)N2CCCCC2c2cccnc2)no1 (stereo unspecified) | / | ? | 5.8µM* | ? | i | -8.3%
COc1ccc(/C=C/C(=O)NC(=S)NNC(=O)c2ccco2)cc1 | ? | -19.0% | 14.6µM* | 20.6µM* | i | -2.9%
COc1ccc(-n2c(-c3ccc(Br)cc3)c[n+]3c2CCC3)cc1 | ? | 8.4% | 18.4µM* | 4.61µM* | ? | -0.5%
O=C1C2C3c4ccccc4C(c4ccccc43)C2C(=O)N1Cc1ccccn1 (stereo unspecified) | 6.7% | 0.6% | 23.1µM* | 23.1µM* | i | -16.7%
Cc1ccc(Cc2c(-c3ccccc3)nc3cc(C)c(Br)c(C)n23)cc1 | 26.8% | ? | ? | ? | i | -31.3%
Cc1ccc(OCC(=O)Nc2nnc(S(=O)(=O)N3c4ccccc4CC3C)s2)cc1 (stereo unspecified) | -10.2% | ? | ? | -44.9% | i | -39.7%
COc1cccc(CNc2nc3cc(-c4ccc(C(=O)N5CCN(C)CC5)cc4)sc3c(=O)n2C)c1 | ? | ? | 20.6µM* | ? | i | -43.8%
Cc1cc(C)cc(C(=O)N(Cc2nc(-c3ccc(Cl)cc3)no2)C(C)C)c1 | 15.2% | -25.2% | 20.6µM* | 18.4µM* | i | -14.0%
CC(C)C[C@H]1CNC(=S)N1CC1CCCN1C[C@H](CC(C)C)N1C[C@H](Cc2ccccc2)N(CC2CCCCCC2)C1=S (stereo partly specified) | 1.4% | -4.6% | ? | 23.1µM* | i | -14.7%
COc1ccc(-c2nnc(SCc3cc(C)ccc3C)n2N)cc1 | / | -11.9% | -25.1% | ? | / | -13.4%
CC(C)(C)c1ccc(OCCC(=O)OCC(=O)NC(=O)NC2CCCC2)cc1 | -29.6% | ? | 18.4µM* | 18.4µM* | i | -30.1%
C#C[C@]1(OC(C)=O)CC[C@H]2[C@@H]3CCC4=C[C@@H](OC(C)=O)CC[C@@H]4[C@H]3CC[C@@]21C | ? | / | ? | 15µM*! | ? | /
CC(C)(C)C(=O)/C=C/Nc1ccccc1O | -7.5% | -29.8% | 11.6µM* | 13µM* | i | -30.1%
O=c1c(S(=O)(=O)c2ccc(Cl)cc2)cn(Cc2ccccc2)c2ccc(F)cc12 | -4.5% | 0.9% | ? | ? | i | -36.7%
Cc1ccc(-n2nc(C(=O)N3CCN(c4ccccc4F)CC3)c(=O)n(C)c2=O)cc1 | -5.1% | -2.6% | -9.0% | -14.2% | i | 0.3%
CC1(C(=O)NC2CCc3ccccc32)CCN1CCc1ccccc1 (stereo unspecified) | -20.6% | -17.4% | 16.4µM* | 18.4µM* | i | -72.5%
Clc1ccc(/C=C/c2ccncc2)cc1Cl | / | ? | 10.1% | -18.4% | / | -53.8%
SMILES | ATXN2 expr inh | TGFb inhibitor | TDP1 cell CPT | DT40 TDP1 no CPT | ATXN viability | HepG2 viability
CC(=O)Nc1ccc(-c2ccnc3c2CC(C(=O)NCC2CC2)O3)cc1 (stereo unspecified) | 10.2% | 5.8% | 13µM* | 8.2µM* | i | 4.8%
O=C(NCC(=O)N(c1ccc(F)cc1)C(C(=O)NC1CCCCC1)c1ccncc1)c1ccco1 (stereo unspecified) | 2.7% | -21.2% | -20.6% | -14.3% | i | -2.4%
CC(=O)Nc1ccc(C(=O)CSc2nnc3ccc4ccccc4n23)cc1 | / | 16.9% | ? | ? | / | 15.2%
CCC(Sc1nnc2c3ccccc3n(CC)c2n1)C(=O)Nc1nnc(C(C)C)s1 (stereo unspecified) | 6.6% | 3.7% | ? | ? | i | -36.8%
CCC1(c2ccc(Cl)cc2)NC(=O)N(CC(=O)NC2CCCCCC2)C1=O (stereo unspecified) | 1.5% | -17.4% | ? | 23.1µM* | i | -15.9%
CCCN1CCN(CCCNC(=O)c2ccc3c(=O)n(CCc4ccccc4)c(=O)[nH]c3c2)CC1 | 6.4% | -9.7% | ? | ? | i | -19.0%
CN(C)c1ccc(N=Cc2nc(-c3ccccc3)oc2OC(=O)c2ccccc2)cc1 | 28.8% | 1.7% | 18.4µM* | 23.1µM* | ? | -14.7%
CCCn1ccc2c(OCC(=O)Nc3ccc(OC)c(OC)c3)cccc2c1=O | ? | -25.9% | 13µM* | 7.31µM* | ? | -18.3%
CCN1CCN(C(c2cccc(F)c2)c2c(O)cc(C)n(CCOC)c2=O)CC1 (stereo unspecified) | / | 3.4% | -3.4% | -0.9% | / | -7.7%
Cc1c(Cl)cccc1-n1ncc(C(=O)Nc2ccc(F)cc2F)c1C1CCN(C(=O)OC(C)(C)C)CC1 | -36.9% | ? | ? | 14.6µM* | ? | -8.3%
COc1cccc(CNS(=O)(=O)c2c(C)[nH]c(C)c2C(=O)N2CCCCC2)c1 | 5.3% | -19.6% | 25.9µM* | ? | i | -2.3%
COc1ccc(N(C(C)C(=O)NCCSCc2cccc(Cl)c2)S(C)(=O)=O)cc1 (stereo unspecified) | / | -5.7% | ? | ? | i | -12.2%
CCCC[P+](CCCC)(CCCC)Cc1ccc(NC(=O)[C@@H](Cc2ccc3ccccc3c2)NC(=NC2CCCCC2)NC2CCCCC2)cc1 | / | / | 13.3µM* | 16.8µM* | / | /
Cc1ccc(NC(=S)N(C)C)cc1C | -10.9% | 13.6% | 3.4% | -1.6% | i | -5.6%
CCn1cc(C(=O)NCc2cccnc2)c(=O)c2cc(F)c(N3CCN(C(=O)c4ccco4)CC3)cc21 | 18.6% | 0.0% | 20.6µM* | 20.6µM* | i | 0.3%
COc1ccc(NC(=O)Nc2cccc(OCc3cc(=O)n4cccc(C)c4n3)c2)c(OC)c1 | / | ? | ? | 13µM* | / | -9.1%
Cc1ccc(-c2noc(CN(C(=O)c3cccc(Br)c3)C(C)C)n2)cc1 | -25.5% | ? | ? | ? | i | -17.3%
COc1cc(NC(=O)C2Cc3ccccc3N2C(=O)c2ccccc2)cc(OC)c1 (stereo unspecified) | 11.3% | -3.7% | ? | ? | i | -4.7%
